Source: PubChem BioAssay AID1159580 (chemical genetic matrix, 2015)
Several values for one entry are separate records, joined by “and”; a condition that tells them apart may be missing. Equal entries are not always repeated. Hit rate of the full screen: of about 5,500 compounds, about 2,000 (36%) were called active. Roughly 18% stayed inconclusive and do not appear here. Rule as the data show it: active = normalized growth mostly below about 0.91 (no sharp cut-off); inconclusive = no clear call, values can overlap the other calls; inactive = mostly above about 0.92. The list shows a part of the results.

Assay: chemical genetic growth profiling, strain panel (AID 1159580);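 also: tested at 20 µM; growth read once vehicle control cultures reached saturation at 30 °C; 1 = growth at the plate median or of vehicle wells; lower values mean less growth of the strain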
Settings: S. cerevisiae deletion strains, growth OD

Measured: normalized growth

C=C[C@H]1CN2CC[C@H]1C[C@H]2[C@H](O)c1ccnc2ccccc12
inactive: locus YAL013W, strain DEP1, stronger effect = lower value 1.01 | locus YAL021C, strain ccr4, stronger effect = lower value 1 | locus YAL026C, strain drs2, stronger effect = lower value 0.995 | locus YAL030W, strain snc1, stronger effect = lower value 0.997 | locus YBL061C, strain skt5, stronger effect = lower value 0.995 | locus YBR009C, strain hhf1, stronger effect = lower value 0.992 | locus YBR021W, strain FUR4, stronger effect = lower value 1.01 | locus YBR023C, strain chs3, stronger effect = lower value 0.992 | locus YBR171W, strain sec66, stronger effect = lower value 1 | locus YBR229C, strain ROT2, stronger effect = lower value 1.01 | locus YBR231C, strain swc5, stronger effect = lower value 0.984 | locus YBR279W, strain paf1, stronger effect = lower value 1 | locus YCL011C, strain gbp2, stronger effect = lower value 1.01 | locus YCL016C, strain dcc1, stronger effect = lower value 0.994 | locus YCL029C, strain bik1, stronger effect = lower value 0.969 | locus YCL061C, strain MRC1, stronger effect = lower value 0.983 | locus YCL069W, strain vba3, stronger effect = lower value 1.01 | locus YCR088W, strain abp1, stronger effect = lower value 1 | locus YDL005C, strain med2, stronger effect = lower value 0.997 | locus YDL035C, strain GPR1, stronger effect = lower value 0.986 | locus YDL040C, strain nat1, stronger effect = lower value 0.999 | locus YDL074C, strain BRE1, stronger effect = lower value 1.04 | locus YDL101C, strain DUN1, stronger effect = lower value 0.988 | locus YDL134C, strain PPH21, stronger effect = lower value 1 | locus YDL185W, strain tfp1, stronger effect = lower value 0.965 | locus YDL192W, strain arf1, stronger effect = lower value 0.979 | locus YDR001C, strain nth1, stronger effect = lower value 0.986 | locus YDR069C, strain doa4, stronger effect = lower value 1.01 | locus YDR101C, strain arx1, stronger effect = lower value 0.985 | locus YDR137W, strain rgp1, stronger effect = lower value 1.02 | locus YDR150W, strain NUM1, stronger effect = lower value 0.966 | locus YDR159W, strain sac3, stronger effect = lower value 0.949 | locus YDR162C, strain NBP2, stronger effect = lower value 1.01 | locus YDR195W, strain ref2 0.959 | locus YDR297W, strain sur2, stronger effect = lower value 1 | locus YDR318W, strain mcm21, stronger effect = lower value 0.989 | locus YDR334W, strain swr1, stronger effect = lower value 1 | locus YDR335W, strain msn5, stronger effect = lower value 0.993 | locus YDR388W, stronger effect = lower value 0.979 | locus YDR392W, strain spt3, stronger effect = lower value 0.999 | locus YDR502C, strain sam2, stronger effect = lower value 0.979 | locus YEL003W, strain gim4, stronger effect = lower value 0.995 | locus YEL037C, strain rad23, stronger effect = lower value 0.993 | locus YEL061C, strain CIN8 (second series), stronger effect = lower value 0.999 | locus YEL061C, strain CIN8, stronger effect = lower value 1 | locus YER015W, strain faa2, stronger effect = lower value 1 | locus YER016W, strain bim1, stronger effect = lower value 0.975 | locus YER110C, stronger effect = lower value 0.976 | locus YER111C, strain swi4, stronger effect = lower value 1.01 | locus YER155C, strain BEM2 (second series), stronger effect = lower value 0.977 | locus YER155C, strain BEM2, stronger effect = lower value 0.98 | locus YER167W, strain BCK2, stronger effect = lower value 1.01 | locus YFR010W, strain ubp6, stronger effect = lower value 1.01 | locus YGL078C, strain dbp3, stronger effect = lower value 0.985 | locus YGL086W, strain mad1, stronger effect = lower value 0.99 | locus YGL167C, strain pmr1, stronger effect = lower value 0.987 | locus YGL173C, strain kem1, stronger effect = lower value 0.977 | locus YGL227W, strain vid30, stronger effect = lower value 1 | locus YGL240W, strain doc1, stronger effect = lower value 0.984 | locus YGL248W, strain PDE1, stronger effect = lower value 1.01 | locus YGL253W, strain hxk2, stronger effect = lower value 1 | locus YGR078C, strain PAC10, stronger effect = lower value 1.01 | locus YGR135W, strain pre9, stronger effect = lower value 0.974 | locus YGR229C, strain SMI1, stronger effect = lower value 1.02 | locus YGR252W, strain gcn5, stronger effect = lower value 0.982 | locus YHR013C, strain ard1, stronger effect = lower value 1 | locus YHR027C, strain rpn1, stronger effect = lower value 0.997 | locus YHR030C, strain SLT2, stronger effect = lower value 1 and 0.969 | locus YHR079C, strain IRE1 (second series), stronger effect = lower value 0.986 | locus YHR079C, strain IRE1, stronger effect = lower value 0.968 | locus YHR094C, strain hxt1, stronger effect = lower value 0.973 | locus YHR129C, strain ARP1, stronger effect = lower value 1.01 | locus YHR142W, strain chs7, stronger effect = lower value 1 | locus YHR200W, strain rpn10, stronger effect = lower value 0.981 | locus YIL066C, strain RNR3, stronger effect = lower value 1 | locus YIL073C, strain SPO22, stronger effect = lower value 0.927 | locus YIL125W, strain kgd1, stronger effect = lower value 0.994 | locus YIR030C, strain dcg1, stronger effect = lower value 0.979 | locus YJL092W, strain hpr5, stronger effect = lower value 0.999 | locus YJL095W, strain BCK1 (second series), stronger effect = lower value 0.998 | locus YJL095W, strain BCK1, stronger effect = lower value 1.04 and 0.962 | locus YJL115W, strain asf1, stronger effect = lower value 1 | locus YJL129C, strain trk1, stronger effect = lower value 0.988 | locus YJL134W, strain LCB3, stronger effect = lower value 0.995 | locus YJL154C, strain vps35, stronger effect = lower value 1 | locus YJL164C, strain tpk1, stronger effect = lower value 1.01 | locus YJL166W, strain qcr8, stronger effect = lower value 0.95 | locus YJL168C, strain set2, stronger effect = lower value 0.986 | locus YJL187C, strain SWE1 (second series), stronger effect = lower value 0.977 | locus YJR043C, strain POL32, stronger effect = lower value 1.01 | locus YJR066W, strain TOR1, stronger effect = lower value 0.942
